# Results reported in paper PMC11062922 (Nature Chemical Biology, 2023).
# Like-named read-outs stand apart in the source and are kept apart here.
# Assays:
# ACVR1B = details: read-out: apparent Kd, n = 1
# AURKB = details: read-out: apparent Kd, n = 1
# [1] = compound concentrations:100 nM and 1000 nM (sheet 'Lestaurtinib' of Supplementary Table 1),run:Lestaurtinib_02339_R1,Plate:MR001
# [2] = compound concentrations:100 nM and 1000 nM (sheet 'Lestaurtinib' of Supplementary Table 1),run:Lestaurtinib_02364_R2,Plate:MR002
# [3] = compound concentrations:100 nM and 1000 nM (sheet 'Lestaurtinib' of Supplementary Table 1),run:Lestaurtinib_02364_R3,Plate:MR002
# [4] = compound concentrations:100 nM and 1000 nM (sheet 'Lestaurtinib' of Supplementary Table 1),run:Lestaurtinib_02367_R2,Plate:MR003
# [5] = compound concentrations:100 nM and 1000 nM (sheet 'Lestaurtinib' of Supplementary Table 1),run:Lestaurtinib_02381_R1,Plate:MR004
# [6] = compound concentrations:100 nM and 1000 nM (sheet 'Lestaurtinib' of Supplementary Table 1),run:Lestaurtinib_02437_R3,Plate:MR007
substance,measurement,setting,value
Lestaurtinib,potency estimated from few doses,ACVR1B; [1],730 nM
same,potency estimated from few doses,ACVR1B; [2],951 nM
same,potency estimated from few doses,ACVR1B; [3],661 nM
same,potency estimated from few doses,"ACVR1B; compound concentrations:100 nM and 1000 nM (sheet 'Lestaurtinib' of Supplementary Table 1),run:Lestaurtinib_02367_R1,Plate:MR003",671 nM
same,potency estimated from few doses,ACVR1B; [4],684 nM
same,potency estimated from few doses,"ACVR1B; compound concentrations:100 nM and 1000 nM (sheet 'Lestaurtinib' of Supplementary Table 1),run:Lestaurtinib_02367_R3,Plate:MR003",783 nM
same,potency estimated from few doses,ACVR1B; [5],694 nM
same,potency estimated from few doses,"ACVR1B; compound concentrations:100 nM and 1000 nM (sheet 'Lestaurtinib' of Supplementary Table 1),run:Lestaurtinib_02381_R3,Plate:MR004",515 nM
same,potency estimated from few doses,"ACVR1B; compound concentrations:100 nM and 1000 nM (sheet 'Lestaurtinib' of Supplementary Table 1),run:Lestaurtinib_02422_R2,Plate:MR006",951 nM
same,potency estimated from few doses,"ACVR1B; compound concentrations:100 nM and 1000 nM (sheet 'Lestaurtinib' of Supplementary Table 1),run:Lestaurtinib_02437_R1,Plate:MR007",592 nM
same,potency estimated from few doses,ACVR1B; [6],740 nM
same,potency estimated from few doses,"ACVR1B; compound concentrations:100 nM and 1000 nM (sheet 'Lestaurtinib' of Supplementary Table 1),run:Lestaurtinib_02438_R1,Plate:MR008",415 nM
same,potency estimated from few doses,"ACVR1B; compound concentrations:100 nM and 1000 nM (sheet 'Lestaurtinib' of Supplementary Table 1),run:Lestaurtinib_02443_R2,Plate:MR009",855 nM
same,potency estimated from few doses,"ACVR1B; compound concentrations:100 nM and 1000 nM (sheet 'Lestaurtinib' of Supplementary Table 1),run:Lestaurtinib_02443_R3,Plate:MR009",487 nM
same,potency estimated from few doses,"ACVR1B; compound concentrations:100 nM and 1000 nM (sheet 'Lestaurtinib' of Supplementary Table 1),run:Lestaurtinib_02473_R1,Plate:MR010",479 nM
same,potency estimated from few doses,"ACVR1B; compound concentrations:100 nM and 1000 nM (sheet 'Lestaurtinib' of Supplementary Table 1),run:Lestaurtinib_02473_R2,Plate:MR010",674 nM
same,potency estimated from few doses,"ACVR1B; compound concentrations:100 nM and 1000 nM (sheet 'Lestaurtinib' of Supplementary Table 1),run:Lestaurtinib_02482_R1,Plate:MR011",665 nM
same,potency estimated from few doses,"ACVR1B; compound concentrations:100 nM and 1000 nM (sheet 'Lestaurtinib' of Supplementary Table 1),run:Lestaurtinib_02487_R1,Plate:MR012",741 nM
same,potency estimated from few doses,"ACVR1B; compound concentrations:100 nM and 1000 nM (sheet 'Lestaurtinib' of Supplementary Table 1),run:Lestaurtinib_02487_R2,Plate:MR012",754 nM
same,potency estimated from few doses,"ACVR1B; compound concentrations:100 nM and 1000 nM (sheet 'Lestaurtinib' of Supplementary Table 1),run:Lestaurtinib_02487_R3,Plate:MR012",549 nM
same,potency estimated from few doses,"ACVR1B; compound concentrations:100 nM and 1000 nM (sheet 'Lestaurtinib' of Supplementary Table 1),run:Lestaurtinib_02496_R2,Plate:MR013",776 nM
same,potency estimated from few doses,"ACVR1B; compound concentrations:100 nM and 1000 nM (sheet 'Lestaurtinib' of Supplementary Table 1),run:Lestaurtinib_02496_R3,Plate:MR013",965 nM
same,potency estimated from few doses,"ACVR1B; compound concentrations:100 nM and 1000 nM (sheet 'Lestaurtinib' of Supplementary Table 1),run:Lestaurtinib_02566_R1,Plate:MR014",386 nM
same,potency estimated from few doses,"ACVR1B; compound concentrations:100 nM and 1000 nM (sheet 'Lestaurtinib' of Supplementary Table 1),run:Lestaurtinib_02566_R3,Plate:MR014",479 nM
same,potency estimated from few doses,"ACVR1B; compound concentrations:100 nM and 1000 nM (sheet 'Lestaurtinib' of Supplementary Table 1),run:Lestaurtinib_02577_R3,Plate:MR016",422 nM
same,potency estimated from few doses,"ACVR1B; compound concentrations:100 nM and 1000 nM (sheet 'Lestaurtinib' of Supplementary Table 1),run:Lestaurtinib_02584_R1,Plate:MR017",545 nM
same,potency estimated from few doses,"ACVR1B; compound concentrations:100 nM and 1000 nM (sheet 'Lestaurtinib' of Supplementary Table 1),run:Lestaurtinib_02584_R2,Plate:MR017",970 nM
same,potency estimated from few doses,"ACVR1B; compound concentrations:100 nM and 1000 nM (sheet 'Lestaurtinib' of Supplementary Table 1),run:Lestaurtinib_02584_R3,Plate:MR017",748 nM
same,potency estimated from few doses,"ACVR1B; compound concentrations:100 nM and 1000 nM (sheet 'Lestaurtinib' of Supplementary Table 1),run:Lestaurtinib_02601_R1,Plate:MR018",559 nM
same,potency estimated from few doses,"ACVR1B; compound concentrations:100 nM and 1000 nM (sheet 'Lestaurtinib' of Supplementary Table 1),run:Lestaurtinib_02601_R3,Plate:MR018",707 nM
same,potency estimated from few doses,"ACVR1B; compound concentrations:100 nM and 1000 nM (sheet 'Lestaurtinib' of Supplementary Table 1),run:Lestaurtinib_02606_R1,Plate:MR019",628 nM
same,potency estimated from few doses,"ACVR1B; compound concentrations:100 nM and 1000 nM (sheet 'Lestaurtinib' of Supplementary Table 1),run:Lestaurtinib_02606_R3,Plate:MR019",836 nM
same,potency estimated from few doses,"ACVR1B; compound concentrations:100 nM and 1000 nM (sheet 'Lestaurtinib' of Supplementary Table 1),run:Lestaurtinib_02624_R1,Plate:MR020",613 nM
same,potency estimated from few doses,"ACVR1B; compound concentrations:100 nM and 1000 nM (sheet 'Lestaurtinib' of Supplementary Table 1),run:Lestaurtinib_02624_R3,Plate:MR020",724 nM
same,potency estimated from few doses,"ACVR1B; compound concentrations:100 nM and 1000 nM (sheet 'Lestaurtinib' of Supplementary Table 1),run:Lestaurtinib_02724_R1,Plate:MR021",624 nM
same,potency estimated from few doses,"ACVR1B; compound concentrations:100 nM and 1000 nM (sheet 'Lestaurtinib' of Supplementary Table 1),run:Lestaurtinib_02724_R2,Plate:MR021",755 nM
same,potency estimated from few doses,"ACVR1B; compound concentrations:100 nM and 1000 nM (sheet 'Lestaurtinib' of Supplementary Table 1),run:Lestaurtinib_02741_R3,Plate:MR023",712 nM
same,potency estimated from few doses,"ACVR1B; compound concentrations:100 nM and 1000 nM (sheet 'Lestaurtinib' of Supplementary Table 1),run:Lestaurtinib_02748_R1,Plate:MR024",417 nM
same,potency estimated from few doses,"ACVR1B; compound concentrations:100 nM and 1000 nM (sheet 'Lestaurtinib' of Supplementary Table 1),run:Lestaurtinib_02748_R2,Plate:MR024",745 nM
same,potency estimated from few doses,"ACVR1B; compound concentrations:100 nM and 1000 nM (sheet 'Lestaurtinib' of Supplementary Table 1),run:Lestaurtinib_02752_R3,Plate:MR025",724 nM
same,potency estimated from few doses,"ACVR1B; compound concentrations:100 nM and 1000 nM (sheet 'Lestaurtinib' of Supplementary Table 1),run:Lestaurtinib_02765_R1,Plate:MR026",811 nM
same,potency estimated from few doses,"ACVR1B; compound concentrations:100 nM and 1000 nM (sheet 'Lestaurtinib' of Supplementary Table 1),run:Lestaurtinib_02765_R2,Plate:MR026",488 nM
same,potency estimated from few doses,"ACVR1B; compound concentrations:100 nM and 1000 nM (sheet 'Lestaurtinib' of Supplementary Table 1),run:Lestaurtinib_02766_R3,Plate:MR027",495 nM
same,potency estimated from few doses,"ACVR1B; compound concentrations:100 nM and 1000 nM (sheet 'Lestaurtinib' of Supplementary Table 1),run:Lestaurtinib_02768_R2,Plate:MR028",577 nM
same,potency estimated from few doses,"ACVR1B; compound concentrations:100 nM and 1000 nM (sheet 'Lestaurtinib' of Supplementary Table 1),run:Lestaurtinib_02768_R3,Plate:MR028",533 nM
same,potency estimated from few doses,"ACVR1B; compound concentrations:100 nM and 1000 nM (sheet 'Lestaurtinib' of Supplementary Table 1),run:Lestaurtinib_02795_R1,Plate:MR022",857 nM
same,potency estimated from few doses,"ACVR1B; compound concentrations:100 nM and 1000 nM (sheet 'Lestaurtinib' of Supplementary Table 1),run:Lestaurtinib_02795_R2,Plate:MR022",563 nM
same,potency estimated from few doses,"ACVR1B; compound concentrations:100 nM and 1000 nM (sheet 'Lestaurtinib' of Supplementary Table 1),run:Lestaurtinib_02795_R3,Plate:MR022",806 nM
same,potency estimated from few doses,"ACVR1B; compound concentrations:100 nM and 1000 nM (sheet 'Lestaurtinib' of Supplementary Table 1),run:Lestaurtinib_02802_R1,Plate:MR029",480 nM
same,potency estimated from few doses,"ACVR1B; compound concentrations:100 nM and 1000 nM (sheet 'Lestaurtinib' of Supplementary Table 1),run:Lestaurtinib_02802_R2,Plate:MR029",584 nM
same,potency estimated from few doses,"ACVR1B; compound concentrations:100 nM and 1000 nM (sheet 'Lestaurtinib' of Supplementary Table 1),run:Lestaurtinib_02802_R3,Plate:MR029",656 nM
same,potency estimated from few doses,"ACVR1B; compound concentrations:100 nM and 1000 nM (sheet 'Lestaurtinib' of Supplementary Table 1),run:Lestaurtinib_02896_R1,Plate:MR030",549 nM
same,potency estimated from few doses,"ACVR1B; compound concentrations:100 nM and 1000 nM (sheet 'Lestaurtinib' of Supplementary Table 1),run:Lestaurtinib_02896_R3,Plate:MR030",494 nM
same,potency estimated from few doses,"ACVR1B; compound concentrations:100 nM and 1000 nM (sheet 'Lestaurtinib' of Supplementary Table 1),run:Lestaurtinib_03172_R1,Plate:MR031",377 nM
same,potency estimated from few doses,"ACVR1B; compound concentrations:100 nM and 1000 nM (sheet 'Lestaurtinib' of Supplementary Table 1),run:Lestaurtinib_03172_R2,Plate:MR031",568 nM
same,potency estimated from few doses,"ACVR1B; compound concentrations:100 nM and 1000 nM (sheet 'Lestaurtinib' of Supplementary Table 1),run:Lestaurtinib_03172_R3,Plate:MR031",598 nM
same,potency estimated from few doses,"ACVR1B; compound concentrations:100 nM and 1000 nM (sheet 'Lestaurtinib' of Supplementary Table 1),run:Lestaurtinib_03252_R2,Plate:MR032",547 nM
same,potency estimated from few doses,"ACVR1B; compound concentrations:100 nM and 1000 nM (sheet 'Lestaurtinib' of Supplementary Table 1),run:Lestaurtinib_03260_R2,Plate:MR033",551 nM
same,potency estimated from few doses,"ACVR1B; compound concentrations:100 nM and 1000 nM (sheet 'Lestaurtinib' of Supplementary Table 1),run:Lestaurtinib_03260_R3,Plate:MR033",778 nM
same,potency estimated from few doses,AURKB; [1],261 nM
same,potency estimated from few doses,"AURKB; compound concentrations:100 nM and 1000 nM (sheet 'Lestaurtinib' of Supplementary Table 1),run:Lestaurtinib_02339_R2,Plate:MR001",143 nM
same,potency estimated from few doses,"AURKB; compound concentrations:100 nM and 1000 nM (sheet 'Lestaurtinib' of Supplementary Table 1),run:Lestaurtinib_02364_R1,Plate:MR002",260 nM
same,potency estimated from few doses,AURKB; [2],159 nM
same,potency estimated from few doses,AURKB; [3],220 nM
same,potency estimated from few doses,AURKB; [4],304 nM
same,potency estimated from few doses,AURKB; [5],278 nM
same,potency estimated from few doses,"AURKB; compound concentrations:100 nM and 1000 nM (sheet 'Lestaurtinib' of Supplementary Table 1),run:Lestaurtinib_02381_R2,Plate:MR004",232 nM
same,potency estimated from few doses,"AURKB; compound concentrations:100 nM and 1000 nM (sheet 'Lestaurtinib' of Supplementary Table 1),run:Lestaurtinib_02407_R2,Plate:MR005",132 nM
same,potency estimated from few doses,"AURKB; compound concentrations:100 nM and 1000 nM (sheet 'Lestaurtinib' of Supplementary Table 1),run:Lestaurtinib_02407_R3,Plate:MR005",268 nM
same,potency estimated from few doses,"AURKB; compound concentrations:100 nM and 1000 nM (sheet 'Lestaurtinib' of Supplementary Table 1),run:Lestaurtinib_02422_R1,Plate:MR006",157 nM
same,potency estimated from few doses,AURKB; [6],26.5 nM
same,potency estimated from few doses,"AURKB; compound concentrations:100 nM and 1000 nM (sheet 'Lestaurtinib' of Supplementary Table 1),run:Lestaurtinib_02438_R2,Plate:MR008",158 nM
